Shown are actives, neighbours in structure and some others; about 2.1% of the full set was active somewhere.
aSyn UTR inh – MLPCN primary screen, SNCA 5' untranslated region; alpha-synuclein 5'UTR reporter, inhibitor activity; 300,000 tested, 0.82% active; AID 1813; inhibition, % (tested at 7.5 µM); in the data active = inhibition above about 60%;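 also: H4 neuroglioblastoma cells stably carrying SNCA 5'UTR luciferase fusion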
APP transl inh – APP translation inhibition; SH-SY5Y APP 5'UTR-luciferase reporter, luminescence; inhibition, % at 2 µM; 190,000 tested, 0.82% active;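 active = inhibition above a set limit, derived from the sample mean plus 3 SD, cut at about 45% in these data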
Ba/F3 V617F tox – lowers viability of Ba/F3 cells expressing EpoR and JAK2V617F; ATP luminescence; inhibition, % at 5.6 µM; 220,000 tested, 1.1% active;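 active = inhibition above the campaign mean plus 3 SD over all tested compounds, cut at about 24% in these data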;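 also: cytokine-independent growth of Ba/F3 cells driven by EpoR plus mutant JAK2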
KLF5 inhibitor – kruppel-like factor 5 inhibition; inhibition, % at 5 µM; 290,000 tested, 0.23% active; DLD-1 KLF5 promoter-luciferase reporter, luminescence;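 active = inhibition above a per-plate limit of that plate's mean compound inhibition plus 3 SD, cut at about 60% in these data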;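 also: higher means less KLF5 promoter-driven luciferase light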
BaF3 tox – reduces parental Ba/F3 cell viability, JAK2V617F counter-screen. CellTiter-Glo ATP luminescence. inhibition, % at 5.6 µM. 220,000 tested, 1.1% active. AID 1486;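 active = inhibition above a per-campaign cutoff, the mean inhibition of all tested compounds plus 3 SD, cut at about 27% in these data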
IEC-6 tox – IEC-6 cytotoxicity, counter-screen for KLF5 inhibitors | luminescence viability | inhibition, % at 5 µM | 290,000 tested, 0.78% active; in the data active = inhibition above about 22%
BaF3 tox 2 – parental Ba/F3 viability inhibition for JAK2V617F counter-screen. shares compounds with Ba/F3 V617F tox. CellTiter-Glo luminescence; cells kept alive by added IL-3. 580 tested, 31% active. inhibition, % at 5.6 µM;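 active = cell growth inhibition above the hit limit set in the earlier mutant JAK2 cell screen, cut at about 27% in these data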
JAK2V617F confrm – confirmation: loss of viability in JAK2V617F-dependent Ba/F3 cells | 580 tested, 66% active | inhibition, % at 5.6 µM | Ba/F3 EpoR-JAK2V617F viability, CellTiter-Glo luminescence | shares compounds with Ba/F3 V617F tox;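 active = mean inhibition above the hit cutoff derived in the earlier primary screen, cut at about 25% in these data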;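 also: higher means lower luminescence from reduced cell ATP and viability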
A number is an active result; - = inactive; . = not tested or not shown.

SMILES	aSyn UTR inh	APP transl inh	Ba/F3 V617F tox	KLF5 inhibitor	BaF3 tox	IEC-6 tox	BaF3 tox 2	JAK2V617F confrm
CN=c1scc(-c2cccs2)n1/N=C/c1ccc(O)c(O)c1O	-	-	-	-	-	-	.	.
Cc1sc2ncnc(Nc3ccccc3)c2c1C	-	.	-	-	-	-	.	.
CCCCCCCn1c(NC(=O)CC)nc2ccccc21	68.1	.	-	-	-	-	.	.
Oc1ccccc1/C=N/Nc1nc2ccccc2o1	-	.	44	-	-	-	65	74
O=C1N/C(=C\c2nc3ccccc3s2)c2ccccc21	-	.	-	-	-	-	.	.
CCc1cccc(NC(=O)CCS(=O)(=O)c2ccc(Br)cc2)c1	-	.	.	-	.	-	.	.
Cc1ccc(OCCOC(=O)Cn2nc(C)c([N+](=O)[O-])c2C)cc1	-	-	26.1	-	-	-	-	-
Cc1cc(NC(=O)c2ccc(F)cc2)n(C)n1	-	.	.	-	.	-	.	.
CCOC(=O)c1ccc(NC(=S)NCCC2=CCCCC2)cc1	-	-	81	-	-	-	-	-
Cc1nn(C)c(C)c1/C=N/NC(=O)C(C)(C)Oc1ccc(Cl)cc1	-	-	-	-	-	-	.	.
O=C(/C(=N/N=C/c1ccc(O)c(O)c1)c1ccccc1)c1ccccc1	-	-	49.1	-	-	-	-	98.8
O=C(NCC1CCCO1)c1cccc(N2C(=O)C3C4C=CC(C4)C3C2=O)c1 (configuration not stated)	-	-	96	-	-	-	-	-
NC(=O)c1c(-c2ccc(Cl)cc2Cl)csc1NC(=O)Cc1ccccc1	-	-	38	-	-	-	40	65
COc1ccc(NC(=O)/C(C#N)=C\c2cc(C)n(-c3ccc4c(c3)OCO4)c2C)cc1	-	-	30	-	-	-	73	93
COc1ccc(-c2cc(-c3cc(C)ccc3O)[nH]n2)cc1	-	-	32	-	-	-	-	80
COc1ccc(/C=N/n2cnc3c([nH]c4ccc(F)cc43)c2=O)cc1CN1CCCC1	-	.	40	-	-	-	-	30
COC(=O)Nc1ccc(S(=O)(=O)N2CCCCC2C(=O)O)cc1 (configuration not stated)	-	-	-	-	-	-	.	.
CCOc1ccc(NC(=O)CN(C)C(=O)c2ccc(NC3CC3)c([N+](=O)[O-])c2)cc1OCC	-	.	.	.	.	.	.	.
Cc1c(C#N)sc2nc(-c3ccccc3)nc(N3CCCC3)c12	-	-	95	-	-	-	-	-
COc1ccc(-c2nnc(SCC(=O)Nc3ncc(C)s3)n2-c2ccccc2)cc1OC	-	-	86	-	-	-	-	-
COc1cc2c(cc1OC)C(NNC(=O)c1ccc(Br)o1)=NC(C)(C)C2	-	.	.	-	.	-	.	.
CCOc1cc(C(c2c(C)[nH][nH]c2=O)c2c(C)[nH][nH]c2=O)ccc1OCc1ccc([N+](=O)[O-])cc1	-	.	-	-	-	-	.	.
COc1ccc(OC)c(NC(=O)c2nnn(Cc3ccccc3C)c2N)c1	-	-	23.6	-	-	-	37.4	30.4
O=[N+]([O-])/C=C/c1c(OCc2ccccc2)ccc2ccccc12	-	-	-	-	-	-	.	.
COc1ccc(-c2cc(N)n(S(=O)(=O)c3c(F)c(F)c(F)c(F)c3F)n2)cc1OC	-	-	44.8	-	-	-	93.2	93.2
SMILES	aSyn UTR inh	APP transl inh	Ba/F3 V617F tox	KLF5 inhibitor	BaF3 tox	IEC-6 tox	BaF3 tox 2	JAK2V617F confrm
COc1ccc(-c2csc(NC3OC(=O)c4c3ccc(OC)c4OC)n2)cc1OC (configuration not stated)	-	.	27.2	-	-	-	-	31.2
COc1ccc(-c2c[n+]3c(n2-c2c(C)n(C)n(-c4ccccc4)c2=O)CCCCC3)cc1	-	-	-	-	-	-	.	.
Oc1ccc(-c2csc(-c3ccccc3)n2)cc1O	-	-	57.4	-	-	-	26.7	93.5
CC1CCCCN1S(=O)(=O)c1cccc2nonc12 (configuration not stated)	-	.	.	-	.	-	.	.
CC1CCCCN1S(=O)(=O)c1ccc(C(=O)N2CCOCC2)cc1 (configuration not stated)	-	.	.	-	.	-	.	.
O=S1(=O)C=C(Sc2nc3cc(Cl)ccc3o2)c2ccccc21	-	-	44.0	-	-	-	107.5	99.2
CCOc1ccc(S(=O)(=O)NCCC(=O)NCC(c2ccc(F)cc2)N2CCOCC2)cc1 (configuration not stated)	-	.	.	.	.	.	.	.
O=C1C=CCC(/C=C/c2ccccc2)O1 (configuration not stated)	-	-	46	-	-	-	-	97
CCSc1nc(-c2ccccc2)nc(C(Cl)Cl)n1	123	47	-	-	-	-	.	.
CC(=O)Oc1ccc(C(=O)O)cc1OC(C)=O	-	-	-	-	-	-	.	.
COc1cc(OC)c(OC)cc1CNC(=O)c1ccc(COc2ccccc2)cc1	-	.	.	-	.	-	.	.
O=C(N/N=C/c1ccccc1)c1[nH]c2ccc(Br)cc2c1-c1ccccc1	-	88	-	-	-	-	.	.
Cc1ccc(-c2nc(CS(=O)(=O)CC(=O)NC3CCCCCC3)c(C)o2)cc1	-	.	.	-	.	-	.	.
C(=N\Nc1nc2ccccc2[nH]1)/c1cccc2nccnc12	67	.	50	-	-	-	51	63
NC(=O)CN1C(=O)C(=O)N(Cc2ccccc2)C1=O	-	.	.	-	.	-	.	.
CCn1c(SCC(=O)Nc2ccccc2-c2ccccc2)nnc1-c1ccoc1C	-	-	52.2	-	-	-	-	-
COc1cc(C(=S)N2CCOCC2)cc(OC)c1OC(=O)c1ccc(F)cc1	-	.	.	-	.	-	.	.
COc1ccc(S(=O)(=O)N2CCCC2CNC(=O)C(=O)NCc2ccccc2Cl)cc1 (configuration not stated)	-	.	.	.	.	.	.	.
CCCCCCCCCCCC(=O)NC1CCS(=O)(=O)C1 (configuration not stated)	-	-	69.5	-	-	-	-	-
O=S(=O)(c1cnc(Cl)c(Cl)c1)N1CCN(c2ncccn2)CC1	-	.	-	-	-	-	.	.
CSCCC(NC(=O)COc1ccccc1)C(=O)NCCOc1ccc(C)cc1 (configuration not stated)	-	.	.	-	.	-	.	.
Cc1ccc(C(=O)N2CCN3C(=O)c4ccccc4C23c2ccc(Cl)cc2)cc1 (configuration not stated)	-	-	28	-	-	-	-	36
Cc1cccc(OCC(=O)Nc2cc(C)ccc2O)c1	-	-	37	-	-	-	-	67
Cc1ccc2nc(C)cc(Nc3ccc([N+](=O)[O-])cc3)c2c1	-	-	38	-	-	-	-	82
Cc1ccc(NC(=S)N2CCN(C3CCCCC3)CC2)cc1	-	-	60.9	-	-	-	-	40.1

Screening results as filed in PubChem BioAssay.
